Hits are enriched below; roughly 19% of the tested compounds scored in any of these assays.
DT40 TDP1 CPT = DT40-hTDP1 cell growth loss with CPT | chicken DT40 Tdp1-/-;hTDP1 cells + 20 nM CPT, ATP luminescence, 48 h | Potency, µM (series often up to 46.2 µM), for the others: top-dose activity change, negative = growth inhibition, hits mostly inhibitors | 420,000 tested, 12% active | AID 686979; further: potency means the concentration at half of the fitted maximal effect; on the % scale 0 is the no-effect control and ±100 the full control effect; nearly all actives have a fitted effect of over 55% in size
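Cell growth measured by CellTiter-Glo luminescence after a minimum 48 h, 37 C compound exposure with 20 nM CPT in Tdp1-knockout DT40 cells stably expressing hTDP1, seeded 400/well; qHTS titration format.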
TDP1 cell noCPT = qHTS for Inhibitors of human tyrosyl-DNA phosphodiesterase 1 (TDP1): qHTS in cells in absence of CPT; DT40 Tdp1-/- hTDP1 cells, no CPT, ATP luminescence, 48 h; Potency, µM (doses to about 46.2 µM), without a hit: top-dose activity change, negative = growth inhibition, most hits filed as inhibitors; 420,000 tested, 15% active; further: potency means the concentration at half of the fitted maximal effect; on the % scale 0 is the no-effect control and ±100 the full control effect; nearly all actives have a fitted effect of over 55% in size
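Stably hTDP1-transfected Tdp1-null chicken DT40 cells were treated with library compounds minus camptothecin and grown for at least 48 hr at 37 °C, after which cellular ATP was quantified by luminescence.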
MCF10A rerep = DNA re-replication induction in MCF 10a cells; 350,000 tested, 2.9% active; Potency, µM (doses to about 46.1 µM), inactives show at the highest dose activity, positive = re-replication, hits mostly activators; AID 624296; MCF 10A DNA re-replication, Hoechst nuclear intensity, 48 h; further: potency means the concentration at half of the fitted maximal effect; % of control where 0% means no effect; nearly all actives have a fitted effect of over 50% in size
BCR signal inh = chronic active BCR signaling inhibition. ABC-DLBCL IkBa-CBG/CBR reporter, luminescence ratio, 4 h. Potency, µM (series often up to 46.1 µM), without a hit: at the top dose activity change, negative = inhibition, hits mostly inhibitors. 340,000 tested, 0.05% active; active means well fitted inhibition curve with a large enough effect in the signal ratio, with a control signal flat, not every such curve was filed as active; inconclusive means small, poorly fitted or top-dose-only effect, or effect the other way, or a change in a side signal; the % refers to the signal ratio;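 further: potency means the concentration at half of the fitted maximal effect; plate controls were basal doxycycline-induced cells for no effect and cells given 10 µM MG132 for full effect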
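TMD8 ABC-DLBCL cells carrying doxycycline-inducible green luciferase fused to IkappaBalpha plus unfused red luciferase were exposed to compounds (up to 46 uM) for 4 hrs at 37C. Activity came from the overlap-corrected green/red luminescence ratio.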
IL1B secr inh = inhibitors of inflammasome signaling (IL-1 beta secretion); THP-1 LPS/ATP IL-1B secretion, AlphaLISA, 16 h; hits give low values; activity change, % at 57.5 µM; 360,000 tested, 4.7% active; AID 743279; in the data active means activity change below about -50%; inconclusive means mostly about -30% to -49%; further: on the % scale 0 is the no-effect control and ±100 the full control effect
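THP-1 cells pretreated 1 hr with compounds (up to 57.5 uM final), then stimulated with LPS (250 ng/mL final) plus ATP (1.25 mM final); secreted IL-1B measured by AlphaLISA after 16 hr, decreased signal indicating inhibition.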
SW480 rerep = inducers of DNA re-replication in SW480 colon cancer cells. SW480 DNA re-replication, Hoechst DNA content imaging, 48 h. Potency, µM (highest dose often 46.1 µM), for the others: at the highest dose re-replication activation, actives largely listed as activators. 340,000 tested, 1.8% active; further: potency means the concentration at half of the fitted maximal effect; % of control where 0% means no effect; nearly all actives have a fitted effect of over 55% in size
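Hoechst fluorescence of nuclei (405 nm excitation, 500-530 nm emission) measured by plate-scanning imager after 48 hr compound exposure at 37 C; re-replication scored as increased number of nuclei with elevated intensity.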
An asterisk follows results filed as active; ? = inconclusive; · = not tested or not shown. Unless noted, the call rests on the fitted dose curve; in most records, active means well fitted curve in the direction sought with a large enough effect; inconclusive means small, poorly fitted or top-dose-only effect, or another doubt; inactive means no such curve, though single readings can be large; an effect the other way counts as inactive or inconclusive.

SMILES	DT40 TDP1 CPT	TDP1 cell noCPT	MCF10A rerep	BCR signal inh	IL1B secr inh	SW480 rerep
Cc1ccc(C2=NCCn3nc4cc([N+](=O)[O-])ccc4c32)cc1	?	?	-6%	4%	9	5%
CCOC(=O)c1c(C)[nH]c(C)c1C(=O)COC(=O)/C=C/c1cccc(F)c1	-20%	-23%	-3%	?	-15	4%
C[C@@H]1CN([C@@H](C)CO)S(=O)(=O)c2ccc(Br)cc2O[C@H]1CN(C)C(=O)c1ccc2c(c1)OCO2	23µM*	23µM*	·	·	-28	·
NC(=O)c1c(N)[nH]c(C(=O)c2ccccc2)c1-c1ccncc1	3%	-18%	·	·	-3	·
COc1ccc(N/N=C(/C#N)S(=O)(=O)c2nsc(C)c2C#N)cc1	2%	?	20%	-6%	32	1%
Cc1ccc(S(=O)(=O)N2C[C@H]3C(=O)C[C@@H](c4ccc(Cl)cc4)N(S(=O)(=O)c4ccc(C)cc4)[C@H]3C[C@H]2c2cccc3ccccc23)cc1	-8%	-5%	·	·	36	·
CCc1ccc(CNC(=O)c2ccc(CSc3nc4ccncc4n3Cc3ccccc3)cc2)cc1	16µM*	23µM*	·	·	·	·
CN(Cc1ccc(C(F)(F)F)cc1)C(=O)c1ccc(Oc2ccccc2)cc1	-25%	-10%	16µM*	-4%	-20	-2%
C/C(=N\NC(=O)c1cc(C)nc2ccccc12)c1cccc(Cl)c1	-26%	-19%	-3%	-12%	-21	1%
CC(C)(C)c1ccc(O)c(N=Cc2cc(Br)ccc2O)c1	?	26µM*	17%	-25%	55	7%
CC(C)COc1ccc(C(=O)Nc2onc3c2CCCC3)cc1	13µM*	23µM*	·	·	·	·
COc1ccc2[nH]cc(CCNC(=O)Nc3cc(C)cc(C)c3)c2c1	-4%	-3%	·	·	·	·
COc1ccc(CCNC(=O)c2c(C)oc3ncn(C)c(=O)c23)c(OC)c1	-1%	-6%	·	·	·	·
CCN(CC)C(=O)c1ccc(COc2ccccc2Cl)o1	-20%	16µM*	8%	0%	-12	0%
CCOC(=O)c1cnc2ccc(OCC)cc2c1N1CCN(c2ccccc2OC)CC1	?	12µM*	18µM*	?	-55*	-6%
Cc1ccccc1Cn1nnc2c(=O)[nH]c(C3CCCN(C(=O)c4ccc(C(C)(C)C)cc4)C3)nc21 (centres undefined)	?	26µM*	·	·	·	·
CC(C)CC(=O)Nc1c(C(=O)N2CCN(c3ccccc3F)CC2)oc2ccccc12	13µM*	10µM*	·	·	·	·
Cc1nc(-n2[nH]c3c(c2=O)CCCC3)[nH]c(=O)c1Cc1ccccc1	2.9µM*	3.3µM*	21µM*	?	-106*	9.2µM*
Cc1ccc(NC(=O)CN2C(=O)NC(Cc3ccccc3)C2=O)c(Br)c1 (centres undefined)	-18%	-1%	-2%	?	12	0%
CCCCCC(=O)NC(=S)NNC(=O)CC	16µM*	?	2%	8%	87	4%
Cc1cccc(N2CCN(C(=O)Nc3cn(CC(C)C)c(=O)c4ccccc34)CC2)c1C	8.2µM*	7.3µM*	·	·	·	·
O=c1c(-c2ccco2)[n+]([O-])c2ccccc2n1OCc1ccccc1	12µM*	12µM*	1%	12%	-21	-14%
O=C1Nc2ccccc2N(C(=O)c2c(F)cccc2F)C1c1nc2ccccc2[nH]1 (centres undefined)	?	-30%	·	·	19	·
CCN1CCc2nc3sc(C(=O)Nc4cccnc4Cl)c(N)c3cc2C1	?	?	-6%	7%	?	-4%
CC(NC(=O)c1cc(S(=O)(=O)N2CCOCC2)cn1C)c1ccccc1 (centres undefined)	16%	6%	7%	-2%	13	-10%
SMILES	DT40 TDP1 CPT	TDP1 cell noCPT	MCF10A rerep	BCR signal inh	IL1B secr inh	SW480 rerep
O=C(Nc1cccn(Cc2c(Cl)cccc2Cl)c1=O)c1ccc(Cl)cc1Cl	?	?	15%	15%	-59*	24%
CCN(Cc1cc2cc(C)ccc2[nH]c1=O)C(=O)c1cccc(OC)c1	?	?	11%	-3%	-9	6%
Cc1c(C(=O)N2CCCC2)oc2c1-c1nn(CC(=O)NC(C)c3ccccc3)cc1CC2 (centres undefined)	?	23µM*	·	·	·	·
CC(C)(C)Nc1nc(Cl)nc(NCc2ccccc2)n1	18µM*	?	9%	2%	1	7%
CCN1CCN(C(=O)c2ccc(S(=O)(=O)Nc3ccccc3)cc2)CC1	-9%	-17%	4%	0%	0	-16%
Cc1c(NS(=O)(=O)c2cccs2)cccc1-c1nc2cccnc2s1	-5%	?	-3%	-2%	14	-13%
COc1ccc(N2CCN(C(=O)c3csc4ccccc34)CC2)cc1	-21%	?	9%	0%	-6	1%
CN(CC(=O)Nc1ccc(F)cc1F)S(=O)(=O)c1ccc(C(=O)N2CCOCC2)s1	?	-12%	·	·	·	·
Cc1ccc(-n2c(=O)c3c4c(sc3n(CC(=O)c3ccc(Cl)cc3)c2=O)CCC4)cc1C	-6%	-13%	·	·	·	·
CCOC(=O)/C(C#N)=C/c1cc2ccccc2nc1N1CCCCC1	-34%	?	18%	15%	0	12%
COc1ccc(C(=O)C2CCCN(C(=O)c3ccnn3C)C2)cc1OC (centres undefined)	2%	16%	0%	-2%	4	2%
Cc1cc2[nH]c(=O)c(=O)[nH]c2cc1S(=O)(=O)Nc1cccc(F)c1	9%	-10%	-2%	?	-9	-7%
C[n+]1ccccc1/C=C/c1ccc(F)c(F)c1	-7%	-18%	13%	4%	0	-1%
O=C(N/N=C/c1cc(Br)ccc1O)c1ccccc1Cl	0.65µM*	0.92µM*	?	?	53	?
O=C(c1ccccc1)C1C(c2ccccc2)C1[N+](=O)[O-] (centres undefined)	1%	-17%	14%	4%	-56*	-4%
CCCCC(c1nnnn1CC1CCCO1)N1CCN(c2cccc(C)c2C)CC1 (centres undefined)	?	16µM*	?	16%	-22	8%
COC(=O)C1=CN(c2ccc(F)cc2)C=C(C(=O)OC)C1c1ccc(O)cc1	6%	16µM*	7%	?	?	28%
CCC1(C)Cc2ccccc2-c2nc(NCCO)[nH]c(=O)c21 (centres undefined)	?	?	16%	8%	3	-10%
